The campaign covered roughly 2,300 compounds. About 330 (14%) showed activity.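 Rule for the calls: active = median modified Z-score above 1.96; inactive = 1.96 or below.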 Only a sample is shown.
System: HepG2 Srxn1-GFP reporter cells (+30 nM CDDO-Me)
Assay: Srxn1-GFP intensity median modified Z-score relative to plate median; higher = stronger NRF2 / oxidative stress reporter activation, active = hit call of the paper
Details: 10 µM; exposure time: 24h
Outline: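 Each value is the replicate median of a per-plate modified Z-score for GFP intensity in HepG2 Srxn1-GFP BAC reporter cells. The cells (20,000 per well, 96-well plates, three replicate plates) received compound at 10 μM together with an NRF2 activator at 30 nM for 24 h, in ≤0.1% DMSO. Cytoplasmic GFP was quantified per cell from confocal images of formaldehyde-fixed, Hoechst-stained cells, leaving out images with fewer than 100 cells, and scaling used 1.4826 × median absolute deviation.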

| SMILES | Srxn1-GFP intensity median modified Z-score |
| --- | --- |
| CC/C(=C(\c1ccccc1)c1ccc(OCCN(C)C)cc1)c1ccccc1 [euspeclibcmpd285] | 43.4 (active) |
| COc1ccc(C(=O)CC(=O)O)c2c1C=CC(C)(C)O2 [euspeclibcmpd1976] | -0.441 (inactive) |
| O=C(C=Cc1ccc(O)c(O)c1)O[C@@H]1C[C@](O)(C(=O)O)C[C@@H](O)[C@H]1O [euspeclibcmpd1682] | 1.16 (inactive) |
| CON(C)C(=O)c1cc(-c2ccccc2)nc2ccccc12 | 1.63 (inactive) |
| C[C@@H]1O[C@@H](O[C@H]2[C@@H](Oc3cc(O)c4c(c3)O[C@H](c3ccc(O)cc3)CC4=O)O[C@H](CO)[C@@H](O)[C@@H]2O)[C@H](O)[C@H](O)[C@H]1O [euspeclibcmpd1504] | -0.249 (inactive) |
| CCN(CC)CCOC(=O)C(c1ccccc1)c1ccccc1 [euspeclibcmpd520] | 0.792 (inactive) |
| CN1CCN(C(c2ccccc2)c2ccccc2)CC1 [euspeclibcmpd77] | 0.846 (inactive) |
| Cc1ccc(NC(=O)c2ccc(CN3CCN(C)CC3)cc2)cc1N=c1nc(-c2cccnc2)cc[nH]1 [euspeclibcmpd1311] | 4.53 (active) |
| O=C(O)c1cc(O)c(O)c(O)c1 [euspeclibcmpd1010] | -0.0488 (inactive) |
| COc1ccc(C(=O)NCc2ccc(OCCN(C)C)cc2)cc1OC [euspeclibcmpd1095] | 0.331 (inactive) |
| CCOC(=O)OC(C)OC(=O)C1N2C(=O)C(NC(=O)C(N)c3ccccc3)C2SC1(C)C (configuration not stated) [euspeclibcmpd983] | 0.627 (inactive) |
| O=C(CCc1ccc(O)cc1)c1c(O)cc(O)cc1O [euspeclibcmpd1518] | 16.3 (active) |
| COC(=O)/C=C/C(C)=C/C=C/C(C)=C/C=C/C=C(C)/C=C/C=C(C)/C=C/C(=O)O [euspeclibcmpd2376] | -0.19 (inactive) |
| COc1ccc(-c2coc3cc(O)ccc3c2=O)c(OC)c1 [euspeclibcmpd1838] | 1.83 (inactive) |
| CN1CCN(C2N=c3cc(Cl)ccc3=Nc3ccccc32)CC1 (configuration not stated) [euspeclibcmpd804] | 0.387 (inactive) |
| CC(CN(C)C)CN1c2ccccc2Sc2ccccc21 (configuration not stated) [euspeclibcmpd308] | -0.246 (inactive) |
| CCCCc1nc(Cl)c(CO)n1Cc1ccc(-c2ccccc2-c2nn[nH]n2)cc1 [euspeclibcmpd678] | -0.235 (inactive) |
| COC(=O)c1c(C)cc(O)cc1O [euspeclibcmpd2120] | -0.435 (inactive) |
| O=C(O[C@@H]1Cc2c(O)cc(O)cc2O[C@@H]1c1cc(O)c(O)c(O)c1)c1cc(O)c(O)c(O)c1 [euspeclibcmpd1546] | 1.25 (inactive) |
| NN=c1[nH]ncc2ccccc12 [euspeclibcmpd806] | -0.328 (inactive) |
| CC[C@H]1OC(=O)C[C@@H](O)[C@H](C)[C@@H](O[C@@H]2O[C@H](C)[C@@H](O[C@H]3C[C@@](C)(O)[C@@H](O)[C@H](C)O3)[C@H](N(C)C)[C@H]2O)[C@@H](CC=O)CC(C)C(=O)/C=C/C(C)=C/C1CO[C@@H]1O[C@H](C)[C@@H](O)[C@@H](OC)[C@H]1OC (some centres not stated) [euspeclibcmpd742] | -0.617 (inactive) |

| SMILES | Srxn1-GFP intensity median modified Z-score |
| --- | --- |
| Clc1ccc(C(Cn2ccnc2)OCc2ccsc2Cl)c(Cl)c1 (configuration not stated) [euspeclibcmpd1174] | 15.7 (active) |
| CNC(CC(=O)O)C(=O)O (configuration not stated) [euspeclibcmpd1746] | -0.42 (inactive) |
| O=c1c2ccccc2[nH]c2ccccc12 | 0.588 (inactive) |
| Cc1cc(C(C)(C)C)c(O)c(C(C)(C)C)c1 [euspeclibcmpd1001] | 14.5 (active) |
| CCn1cc(N(CC(C)C)S(=O)(=O)CCC2CCOCC2)cn1 | 1.44 (inactive) |
| O=C(O)C1=CC(=C(c2ccc(O)c(C(=O)O)c2)c2ccc(O)c(C(=O)O)c2)C=CC1=O [euspeclibcmpd1741] | -0.835 (inactive) |
| COc1c(O)cc2oc3cc(O)c(CC=C(C)C)c(O)c3c(=O)c2c1C=CC(C)C [euspeclibcmpd1547] | 34.4 (active) |
| O=C(O)CCCCC1CCSS1 (configuration not stated) [euspeclibcmpd1157] | 0.0225 (inactive) |
| CCCC(=O)O[C@]1(C(=O)CO)CCC2[C@@H]3CC=C4CC(=O)CC[C@]4(C)C3[C@@H](O)C[C@@]21C (stereo partly drawn) [euspeclibcmpd566] | -0.863 (inactive) |
| NC(=O)N1c2ccccc2CC(=O)c2ccccc21 [euspeclibcmpd673] | -0.538 (inactive) |
| O=C1OCCN1/N=C/c1ccc([N+](=O)[O-])o1 [euspeclibcmpd134] | 2.95 (active) |
| Cc1cc(=N)c2ccccc2n1CCCCCCCCCCn1c(C)cc(=N)c2ccccc21 [euspeclibcmpd1012] | 10 (active) |
| CC(O)CNS(=O)(=O)CC1CN(C(=O)C2CC2C)CCO1 (configuration not stated) | 1.25 (inactive) |
| CCCCCCCCCCCCC(C(=O)O)C(C)C(=O)O (configuration not stated) [euspeclibcmpd1524] | 0.456 (inactive) |
| O=c1oc2cc(O)ccc2s1 [euspeclibcmpd1146] | 5.96 (active) |
| CCN(CC)CCNC(=O)COc1ccc(OC)cc1 [euspeclibcmpd2435] | -0.25 (inactive) |
| COC(=O)C(Cc1ccccc1)NC(=O)C(N)CC(=O)O (configuration not stated) [euspeclibcmpd740] | -0.355 (inactive) |
| CC[C@@H]1OC(=O)C[C@@H](O)[C@H](C)[C@@H](O[C@@H]2O[C@H](C)[C@@H](O)[C@H](N(C)C)[C@H]2O)[C@@H](CCN2C[C@H](C)C[C@H](C)C2)CC(C)C(=O)/C=C/C(C)=C\C1CO[C@@H]1O[C@H](C)[C@@H](O)[C@@H](OC)[C@H]1OC (some centres not stated) [euspeclibcmpd704] | 0.22 (inactive) |
| CNC[C@@H](O)c1ccc(O)c(O)c1 [euspeclibcmpd110] | -0.782 (inactive) |
| CC(C)CCCC(C)C1CCC2C3CC(=O)C4C[C@@H](O)CC[C@]4(C)C3CC[C@]12C (some centres not stated) [euspeclibcmpd2198] | -0.502 (inactive) |
| N=C(N)N=C(N)NCCc1ccccc1 [euspeclibcmpd898] | 4.79 (active) |
